Results published in PubChem BioAssay (EPA / NIEHS).
“And” between values parts separate entries of the source, which are not always exact repeats. Equal values may be shown once. Inconclusive results are not listed. More than one record can exist for a structure, and the calls need not agree. The source made the active and inactive calls. Rule for the calls, unless noted: active = hit-call score of the fitted dose curve at least 0.9, where 1 is the maximum; inconclusive = response in the unintended direction; inactive = score below 0.9.

Tests used:
[1] = molecular target: human Norepinephrine Transporter (NET), SLC6A2 (gene 6530) (UniProt P23975); assay: NVS_TR_hNET: NovaScreen (NVS) Transporter Assay for human Norepinephrine Transporter (NET) (AID 2283377);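 note: cell-free membrane protein extracted from CHO cells expressing human NET; displacement of radioligand from human NET seen as loss of scintillation signal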
human Norepinephrine Transporter (NET), SLC6A2 (gene 6530), sequence (P23975 whole entry, looked up): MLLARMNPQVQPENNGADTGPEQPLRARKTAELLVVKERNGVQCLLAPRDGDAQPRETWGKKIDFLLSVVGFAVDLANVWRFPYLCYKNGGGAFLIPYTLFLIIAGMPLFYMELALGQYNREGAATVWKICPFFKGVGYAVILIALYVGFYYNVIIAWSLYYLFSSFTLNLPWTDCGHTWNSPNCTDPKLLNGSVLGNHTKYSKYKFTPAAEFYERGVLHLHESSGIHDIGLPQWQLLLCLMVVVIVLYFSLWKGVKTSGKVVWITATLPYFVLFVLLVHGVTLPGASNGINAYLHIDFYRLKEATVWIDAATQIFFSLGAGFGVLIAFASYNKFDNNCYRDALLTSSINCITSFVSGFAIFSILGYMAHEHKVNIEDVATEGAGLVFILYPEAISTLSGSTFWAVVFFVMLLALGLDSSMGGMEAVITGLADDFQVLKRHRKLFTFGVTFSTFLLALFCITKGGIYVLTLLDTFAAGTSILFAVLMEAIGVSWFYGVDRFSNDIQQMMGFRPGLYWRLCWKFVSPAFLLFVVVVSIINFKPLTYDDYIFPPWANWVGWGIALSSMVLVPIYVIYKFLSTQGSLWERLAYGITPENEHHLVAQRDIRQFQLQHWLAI
Summary of the method: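 CHO cell extracts expressing the transporter; tritiated or iodinated tracer displaced competitively; filtration plus scintillation readout at 1 h. Single-point duplicates at 25 uM, concentration series for follow-up; activity = signal drop relative to DMSO.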

[2] = molecular target: Agonist Androgen Response Element (ARE), AR (gene 367) (UniProt P10275); assay: OT_AR_ARELUC_AG_1440: Odyssey Thera (OT) 24-hour CHO-K1 Luciferase Assay for Agonist Androgen Response Element (ARE) (AID 2283379)
Agonist Androgen Response Element (ARE), AR (gene 367), sequence (P10275 whole entry, looked up): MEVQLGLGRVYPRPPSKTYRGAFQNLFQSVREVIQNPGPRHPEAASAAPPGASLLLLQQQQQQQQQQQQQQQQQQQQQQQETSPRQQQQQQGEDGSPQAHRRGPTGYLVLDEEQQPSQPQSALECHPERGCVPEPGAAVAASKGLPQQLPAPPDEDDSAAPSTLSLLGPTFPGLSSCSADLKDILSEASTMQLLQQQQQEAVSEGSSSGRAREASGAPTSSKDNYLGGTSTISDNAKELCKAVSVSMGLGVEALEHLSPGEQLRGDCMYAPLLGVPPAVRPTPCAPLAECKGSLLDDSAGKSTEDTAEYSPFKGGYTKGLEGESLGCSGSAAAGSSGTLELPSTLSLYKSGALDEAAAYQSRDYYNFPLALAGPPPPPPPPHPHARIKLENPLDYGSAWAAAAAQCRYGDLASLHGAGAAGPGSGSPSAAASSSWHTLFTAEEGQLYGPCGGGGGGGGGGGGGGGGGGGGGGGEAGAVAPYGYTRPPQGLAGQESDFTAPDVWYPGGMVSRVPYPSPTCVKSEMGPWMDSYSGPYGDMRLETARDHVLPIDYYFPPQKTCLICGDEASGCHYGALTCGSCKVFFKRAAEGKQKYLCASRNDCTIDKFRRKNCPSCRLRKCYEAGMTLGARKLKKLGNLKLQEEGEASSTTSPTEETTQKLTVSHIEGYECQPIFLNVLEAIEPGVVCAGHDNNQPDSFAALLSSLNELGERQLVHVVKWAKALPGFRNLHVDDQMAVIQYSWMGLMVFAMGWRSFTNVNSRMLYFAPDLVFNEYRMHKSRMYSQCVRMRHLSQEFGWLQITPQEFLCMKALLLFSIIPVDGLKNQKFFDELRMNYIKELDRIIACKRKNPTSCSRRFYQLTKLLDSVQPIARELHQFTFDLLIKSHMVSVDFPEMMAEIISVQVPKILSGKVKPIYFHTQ
Summary of the method: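 Gain-of-signal reporter endpoint: cells (CHO-K1, hamster) are treated 24 h, luciferin/ATP reagent added, and luminescence compared with DMSO baseline.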

[3] = molecular target: Estrogen receptor beta (Homo sapiens) (UniProt Q92731); assay: OT_ER_ERbERb_1440: Odyssey Thera (OT) 24-hour HEK293T Protein-Complementation Assay for Estrogen Receptor-beta/-beta Homodimer (AID 2283380);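 note: scored as signal increase over DMSO baseline for both agonists and antagonists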
Estrogen receptor beta (Homo sapiens), sequence (Q92731 whole entry, looked up, the tested form may be a part): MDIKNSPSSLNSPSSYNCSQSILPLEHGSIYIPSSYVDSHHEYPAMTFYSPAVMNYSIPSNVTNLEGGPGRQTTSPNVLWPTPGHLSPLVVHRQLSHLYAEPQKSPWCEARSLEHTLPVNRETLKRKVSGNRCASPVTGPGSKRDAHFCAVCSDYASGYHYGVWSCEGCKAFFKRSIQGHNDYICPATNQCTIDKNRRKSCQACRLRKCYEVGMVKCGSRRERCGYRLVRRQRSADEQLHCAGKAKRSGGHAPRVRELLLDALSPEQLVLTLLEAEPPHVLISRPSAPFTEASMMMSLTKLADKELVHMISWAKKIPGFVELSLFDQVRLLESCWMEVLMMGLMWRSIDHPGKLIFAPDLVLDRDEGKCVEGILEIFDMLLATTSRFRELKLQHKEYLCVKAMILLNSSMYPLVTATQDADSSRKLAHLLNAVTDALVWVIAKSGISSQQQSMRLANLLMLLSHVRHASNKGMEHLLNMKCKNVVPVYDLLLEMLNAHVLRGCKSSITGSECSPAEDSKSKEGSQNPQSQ
Summary of the method: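 HEK293T cells stably expressing ER beta LBD (aa 310-547) homodimer fragment-complementation reporter, dosed 24 h. Cells formaldehyde-fixed, Draq5-stained; gain in nuclear (agonist) or nuclear plus cytoplasmic (antagonist) fluorescence versus DMSO read by laser scanning cytometry.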

[4] = molecular target: Retinoic acid receptor RXR-alpha (Homo sapiens) (UniProt P19793); assay: OT_NURR1_NURR1RXRa_1440: Odyssey Thera (OT) 24-hour HEK293T Protein Complementation Assay for Nurr1/retinoid X receptor (RXR) (AID 2283386)
Retinoic acid receptor RXR-alpha (Homo sapiens), sequence (P19793 whole entry, looked up, the tested form may be a part): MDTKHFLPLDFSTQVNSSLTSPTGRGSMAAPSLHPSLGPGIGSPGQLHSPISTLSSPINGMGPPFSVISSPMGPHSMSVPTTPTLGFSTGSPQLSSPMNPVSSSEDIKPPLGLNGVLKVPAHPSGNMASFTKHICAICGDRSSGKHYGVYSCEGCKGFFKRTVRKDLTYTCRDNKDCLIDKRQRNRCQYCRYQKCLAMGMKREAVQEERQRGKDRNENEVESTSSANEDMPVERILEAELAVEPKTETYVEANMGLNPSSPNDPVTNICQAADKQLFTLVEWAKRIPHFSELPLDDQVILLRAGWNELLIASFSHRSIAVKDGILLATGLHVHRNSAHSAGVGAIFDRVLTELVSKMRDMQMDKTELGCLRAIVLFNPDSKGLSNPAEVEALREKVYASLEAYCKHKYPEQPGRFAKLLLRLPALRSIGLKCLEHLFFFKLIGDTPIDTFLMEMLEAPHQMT
Summary of the method: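 Gain in fluorescence, fitted relative to DMSO, reflects Nurr1–RXRα association in HEK293T cells after 24 h dosing. Bait and prey are each linked to a reporter-protein fragment that reassembles on interaction.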

[5] = molecular target: Peroxisome proliferator-activated receptor gamma (Homo sapiens) (UniProt P37231); assay: OT_PPARg_PPARgSRC1_0480: Odyssey Thera (OT) 8-hour Protein-Complementation Assay for Peroxisome Proliferator-activated Receptor Gamma / SRC-1 Co-activator (AID 2283387);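 note: nuclear to cytoplasmic split Venus YFP fluorescence ratio reporting PPARg SRC-1 interaction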
Peroxisome proliferator-activated receptor gamma (Homo sapiens), sequence (P37231 whole entry, looked up, the tested form may be a part): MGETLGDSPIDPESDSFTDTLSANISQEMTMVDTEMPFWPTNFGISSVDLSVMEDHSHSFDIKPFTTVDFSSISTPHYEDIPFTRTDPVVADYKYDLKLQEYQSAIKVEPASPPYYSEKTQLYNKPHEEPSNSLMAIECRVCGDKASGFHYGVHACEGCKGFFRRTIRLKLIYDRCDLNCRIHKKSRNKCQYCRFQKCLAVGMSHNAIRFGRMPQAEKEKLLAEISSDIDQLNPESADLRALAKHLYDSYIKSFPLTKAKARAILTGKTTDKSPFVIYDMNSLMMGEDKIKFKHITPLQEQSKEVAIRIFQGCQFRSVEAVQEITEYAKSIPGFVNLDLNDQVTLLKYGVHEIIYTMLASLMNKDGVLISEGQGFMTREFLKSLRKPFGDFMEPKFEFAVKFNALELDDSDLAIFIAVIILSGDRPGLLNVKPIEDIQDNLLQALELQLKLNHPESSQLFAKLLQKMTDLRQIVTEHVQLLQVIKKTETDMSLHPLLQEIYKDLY
Summary of the method: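 HEK293T transiently transfected with PPARg and SRC-1 fused to Venus YFP fragments, compounds 8 h at 37C. Fixed, Draq5-stained cells imaged; nuclear/cytoplasmic 488 nm fluorescence ratio over at least 350 cells per image; gain fitted versus DMSO.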

[6] = molecular target: Peroxisome proliferator-activated receptor gamma (Homo sapiens) (UniProt P37231); assay: OT_PPARg_PPARgSRC1_1440: Odyssey Thera (OT) 24-hour Protein-Complementation Assay for Peroxisome Proliferator-activated Receptor Gamma/ SRC-1 Co-activator (AID 2283388)
Summary of the method: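 Transient HEK293T, YFP fragments 1-158/159-239 (mutant IFP1/IFP2) fused to PPARg/SRC-1; 24 h dosing; fix 4% formaldehyde, Draq5; Opera imaging 488/635 nm; N/C ratio, gain vs DMSO.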

[7] = CEETOX_H295R_11DCORT: CeeTox H295R High-throughput Steroidogenesis Assay for 11-Deoxycortisol (11DCORT) (AID 2283432; active = hit-call score of the fitted dose curve at least 0.9, where 1 is the maximum; inactive = score below 0.9;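 for AC50: human adrenal H295R cells prestimulated with 10 µM forskolin for 48 h; 11-deoxycortisol secreted into the medium measured by LC-MS/MS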); settings: actives raise or lower the signal
Summary of the method: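 H295R cells prestimulated 48 h with 10 uM forskolin, then exposed 48 h to chemical in 0.1% DMSO. 11-Deoxycortisol in medium quantified by HPLC-MS/MS after MTBE extraction; bidirectional fit versus DMSO. MTT viability read in same wells.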

[8] = CEETOX_H295R_OHPREG: CeeTox H295R High-throughput Steroidogenesis Assay for OH-Pregnenolone (OHPREG) (AID 2283434; active = hit-call score of the fitted dose curve at least 0.9, where 1 is the maximum; inactive = score below 0.9); settings: actives raise or lower the signal
Summary of the method: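 H295R, 10 uM forskolin pre-stim 48 h; test chemical 48 h, 0.1% DMSO final. MTBE extraction, reverse-phase C18 HPLC-ESI+ MS/MS of medium. Gain/loss vs DMSO; viability by MTT in same wells.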

[9] = CEETOX_H295R_ANDR: CeeTox H295R High-throughput Steroidogenesis Assay for Androstenedione (ANDR) (AID 2283436; active = hit-call score of the fitted dose curve at least 0.9, where 1 is the maximum; inactive = score below 0.9;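 note: human H295R adrenal cells exposed for 48 h with androstenedione measured in medium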); settings: actives raise or lower the signal
Summary of the method: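 48 h chemical exposure, H295R cells, DMEM/F12 + ITS+ and Nu-Serum. Medium androstenedione: MTBE extraction, C18 reverse-phase HPLC, ESI+ MS/MS. Fit bidirectional vs DMSO; MTT viability in same wells.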

[10] = CEETOX_H295R_CORTIC: CeeTox H295R High-throughput Steroidogenesis Assay for Corticosterone (CORTIC) (AID 2283437; active = hit-call score of the fitted dose curve at least 0.9, where 1 is the maximum; inactive = score below 0.9;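 note: corticosterone secreted into medium quantified by mass spectrometry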;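 for AC50: human H295R adrenal cells prestimulated with forskolin before chemical exposure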); settings: actives raise or lower the signal
Summary of the method: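 48 h forskolin (10 uM) prestim, then 48 h chemical exposure, final DMSO 0.1%. Readout: corticosterone in medium by LC-MS/MS after MTBE extraction. Gain/loss fit vs DMSO; MTT viability in same wells.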

[11] = CEETOX_H295R_CORTISOL: CeeTox H295R High-throughput Steroidogenesis Assay for Cortisol (AID 2283438; active = hit-call score of the fitted dose curve at least 0.9, where 1 is the maximum; inactive = score below 0.9); settings: actives raise or lower the signal
Summary of the method: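 Cortisol measured by HPLC-MS/MS after MTBE extraction of medium from H295R cells exposed 48 h to chemical (0.1% DMSO), following 48 h prestimulation with 10 uM forskolin. Viability assessed by MTT in the same wells.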

[12] = CEETOX_H295R_DOC: CeeTox H295R High-throughput Steroidogenesis Assay for DOC (AID 2283439; active = hit-call score of the fitted dose curve at least 0.9, where 1 is the maximum; inactive = score below 0.9); settings: actives raise or lower the signal
Summary of the method: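 11-Deoxycorticosterone quantified in medium by MTBE extraction and HPLC-MS/MS after 48 h chemical exposure (0.1% DMSO) of forskolin-primed (10 uM, 48 h) H295R cells. Same-well MTT viability; data fitted bidirectionally against DMSO.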

[13] = molecular target: Estrogen receptor (Homo sapiens) (UniProt P03372); assay: OT_ERa_GFPERaERE_0480: Odyssey Thera (OT) 8-hour HeLa Transcription Induction Assay for Estrogen Receptor (AID 2283381; active = hit-call score of the fitted dose curve at least 0.9, where 1 is the maximum; inactive = score below 0.9)
Estrogen receptor (Homo sapiens), sequence (P03372 whole entry, looked up): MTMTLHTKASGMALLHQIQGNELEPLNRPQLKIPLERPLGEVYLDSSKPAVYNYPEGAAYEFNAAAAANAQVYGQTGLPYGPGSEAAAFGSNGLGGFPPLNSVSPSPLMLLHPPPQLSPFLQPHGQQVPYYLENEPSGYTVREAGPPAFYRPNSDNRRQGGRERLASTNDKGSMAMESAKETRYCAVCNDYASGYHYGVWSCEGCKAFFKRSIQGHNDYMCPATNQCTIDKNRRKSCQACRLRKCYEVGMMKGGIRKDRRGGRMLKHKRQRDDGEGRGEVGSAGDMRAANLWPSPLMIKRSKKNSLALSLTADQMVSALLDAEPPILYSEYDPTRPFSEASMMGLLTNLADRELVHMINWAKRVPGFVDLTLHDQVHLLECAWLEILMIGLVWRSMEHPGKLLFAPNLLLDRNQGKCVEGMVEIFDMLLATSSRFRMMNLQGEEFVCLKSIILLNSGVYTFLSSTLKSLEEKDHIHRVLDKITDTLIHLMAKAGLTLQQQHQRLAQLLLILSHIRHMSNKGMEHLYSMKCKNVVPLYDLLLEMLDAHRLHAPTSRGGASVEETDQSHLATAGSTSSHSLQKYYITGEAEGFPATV
Summary of the method: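 Fluorescence microscopy with high-content image analysis measures ERE-driven GFP induction in HeLa cells at 8 h post-dose. Increases fitted against DMSO baseline.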

[14] = molecular target: Estrogen receptor (Homo sapiens) (UniProt P03372); assay: OT_ERa_GFPERaERE_0120: Odyssey Thera (OT) 2-hour HeLa Transcription Induction Assay for Estrogen Receptor (AID 2283382)
Summary of the method: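 Fluorescence-microscopy images of the GFP-ERα/ERE reporter, scored by high-content image algorithms, give the readout. HeLa exposure lasted 2 h, and only signal increase over DMSO was fitted.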

[15] = molecular target: Retinoic acid receptor RXR-alpha (Homo sapiens) (UniProt P19793); assay: OT_NURR1_NURR1RXRa_0480: Odyssey Thera (OT) 8-hour HEK293T Protein Complementation Assay for Nurr1/retinoid X receptor (RXR) (AID 2283385)
Summary of the method: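 Interaction of Nurr1 with RXRα read as reconstituted reporter fluorescence in a HEK293T fragment-complementation system, 8 h post-treatment; increase over DMSO baseline analysed.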

[16] = molecular target: mouse Estrogen Receptor alpha (Era), Esr1 (gene 13982) (UniProt P19785); assay: NVS_NR_mERa: NovaScreen (NVS) Nuclear Receptor Binding Assay for mouse Estrogen Receptor alpha (Era) (AID 2283378);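 note: hit means loss of bound radioligand signal relative to DMSO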
mouse Estrogen Receptor alpha (Era), Esr1 (gene 13982), sequence (P19785 whole entry, looked up): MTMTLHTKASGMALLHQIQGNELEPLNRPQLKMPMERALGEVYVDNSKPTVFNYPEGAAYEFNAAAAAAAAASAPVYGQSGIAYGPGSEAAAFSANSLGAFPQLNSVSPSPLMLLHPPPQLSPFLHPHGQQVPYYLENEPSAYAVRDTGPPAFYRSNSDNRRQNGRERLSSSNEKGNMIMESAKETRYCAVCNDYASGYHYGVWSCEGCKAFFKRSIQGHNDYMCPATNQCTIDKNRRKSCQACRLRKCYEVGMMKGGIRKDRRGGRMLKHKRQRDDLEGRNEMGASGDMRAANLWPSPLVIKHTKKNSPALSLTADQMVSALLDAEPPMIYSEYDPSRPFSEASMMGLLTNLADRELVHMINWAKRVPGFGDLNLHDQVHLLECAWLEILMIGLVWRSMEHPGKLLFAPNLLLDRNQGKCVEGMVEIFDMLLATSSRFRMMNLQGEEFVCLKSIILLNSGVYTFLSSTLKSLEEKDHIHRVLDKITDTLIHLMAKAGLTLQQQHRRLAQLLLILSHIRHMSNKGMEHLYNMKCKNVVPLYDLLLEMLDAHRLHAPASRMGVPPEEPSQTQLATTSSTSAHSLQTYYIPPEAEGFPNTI
Summary of the method: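 Test chemicals competed against a specific radioligand for binding to cell-free mouse Era. Duplicate wells at 25 uM were read 18 hours later by filter-based radiodetection, with loss of signal against DMSO scored as activity.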

[17] = molecular target: Bile acid receptor (Homo sapiens) (UniProt Q96RI1); assay: OT_FXR_FXRSRC1_0480: Odyssey Thera (OT) 8-hour HEK293T Protein-Complementation Assay for Farnesoid X receptor/SRC-1 Co-activator (AID 2283383)
Bile acid receptor (Homo sapiens), sequence (Q96RI1 whole entry, looked up, the tested form may be a part): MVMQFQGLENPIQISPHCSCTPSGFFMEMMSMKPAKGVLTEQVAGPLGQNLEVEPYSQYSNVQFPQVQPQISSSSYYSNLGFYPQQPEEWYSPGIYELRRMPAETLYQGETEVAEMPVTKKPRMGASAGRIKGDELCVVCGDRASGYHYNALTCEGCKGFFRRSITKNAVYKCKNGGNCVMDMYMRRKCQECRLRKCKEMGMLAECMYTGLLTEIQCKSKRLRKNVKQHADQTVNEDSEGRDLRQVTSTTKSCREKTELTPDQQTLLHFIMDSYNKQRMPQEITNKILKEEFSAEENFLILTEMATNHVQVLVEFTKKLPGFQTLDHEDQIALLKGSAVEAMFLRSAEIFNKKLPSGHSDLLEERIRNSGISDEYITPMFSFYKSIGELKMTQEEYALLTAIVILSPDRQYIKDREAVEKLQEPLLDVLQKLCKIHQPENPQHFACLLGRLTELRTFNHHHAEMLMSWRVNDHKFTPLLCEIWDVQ
Summary of the method: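 Binding of FXR to coactivator SRC-1 was read as fluorescence from a reconstituted split reporter in HEK293T cells, 8 h after chemical addition. Only increases in signal versus DMSO were fit.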

[18] = CEETOX_H295R_ESTRADIOL: CeeTox H295R High-throughput Steroidogenesis Assay for Estradiol (AID 2283440; active = hit-call score of the fitted dose curve at least 0.9, where 1 is the maximum; inactive = score below 0.9;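 note: estradiol secreted into medium quantified by LC-MS/MS after dansyl derivatisation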); settings: actives raise or lower the signal
Summary of the method: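 Following OECD 456 with minor changes, H295R cells received 10 uM forskolin for 48 h and then test chemical for 48 h. Hormone output was read by HPLC-MS/MS, with cytotoxic concentrations diluted until MTT viability reached ≥70%.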

[19] = CEETOX_H295R_ESTRONE: CeeTox H295R High-throughput Steroidogenesis Assay for Estrone (AID 2283441; active = hit-call score of the fitted dose curve at least 0.9, where 1 is the maximum; inactive = score below 0.9;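 for AC50: human adrenal H295R cells prestimulated with forskolin for two days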); settings: actives raise or lower the signal
Summary of the method: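 Estrone secreted into medium quantified by LC-MS/MS after dansyl chloride derivatization, following 48 h chemical exposure (0.1% DMSO final) of forskolin-prestimulated (10 uM, 48 h) H295R cells; gain or loss fitted against DMSO; MTT viability in same wells.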

[20] = molecular target: Bile acid receptor (Homo sapiens) (UniProt Q96RI1); assay: OT_FXR_FXRSRC1_1440: Odyssey Thera (OT) 24-hour HEK293T Protein-Complementation Assay for Farnesoid X receptor/SRC-1 Co-activator (AID 2283384)
Summary of the method: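 Protein-fragment complementation: FXR and SRC-1 fused to reporter fragments that reassemble on interaction, read by fluorescence intensity. Human HEK293T cells measured 24 h post-dose; positive-direction fit versus DMSO.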

Measured: AC50

Oc1ccc2ccccc2c1
inactive: [4] | [5] | [6] | [7] | [8] | [10] | [11] | [12]
active: [1] 7.32 µM | [2] 1.64 µM | [3] 45.7 µM | [9] 76.7 µM

COCC(C)OCC(C)OCC(C)O (configuration not stated)
inactive: [2] | [3] | [13] | [14] | [15] | [4] | [5] | [6]

CC(C)(c1cc(Br)c(O)c(Br)c1)c1cc(Br)c(O)c(Br)c1
active: [17] 70 µM | [15] 20.6 µM and 72.4 µM | [4] 47.8 µM
inactive: [16] | [3] | [4] | [7] | [8] | [10] | [11] | [12]

Cc1ccc(C(C)C)cc1
inactive: [2] | [13] | [14] | [17] | [15] | [4] | [5] | [6]

CC(=O)N1CCN(c2ccc(OC[C@H]3CO[C@](Cn4ccnc4)(c4ccc(Cl)cc4Cl)O3)cc2)CC1
active: [1] 9.91 µM | [13] 81.2 µM | [14] 94 µM | [7] 0.783 µM | [8] 1.42 µM | [10] 1.77 µM | [11] 0.895 µM | [12] 1 µM | [19] 1.47 µM
inactive: [16] | [3] | [5] | [6] | [18]

O=C(O)Cn1c(=O)n(Cc2ccc(Br)cc2F)c(=O)c2ccc(Cl)cc21
inactive: [2] | [3] | [13] | [14] | [17] | [20] | [15] | [4] | [5] | [6] | [7] | [8] | [9] | [10] | [11] | [12] | [18] | [19]
active: [6] 49.7 µM

COc1cc(C(=O)NC2CCN(C)CC2)ccc1Nc1ncc2c(n1)N(C1CCCC1)CC(F)(F)C(=O)N2C
active: [1] 23.2 µM | [16] 1.49 µM | [3] 1.94 µM | [17] 11 µM | [20] 11 µM | [15] 10.9 µM | [4] 11 µM
inactive: [13] | [14] | [5] | [6]

CCCCCc1ccc(N)cc1
inactive: [16] | [3] | [13] | [14] | [15] | [4] | [5] | [6]
active: [16] 0.0459 µM
